This is a sample that favours compounds with a hit; in the whole collection about 15% have one here.
ELG1 DNA repair = blocks ELG1-dependent DNA repair in HEK293T cells | Potency, µM (doses to about 46.1 µM), for the others: at the highest dose activity change, negative = inhibition, most hits filed as inhibitors | HEK293T ELG1-luciferase reporter, luminescence, 16 h; DNA damage induced by 5-fluorouridine | 330,000 compounds, 2.3% hits; also: nearly all actives have a fitted effect of over 55% in size
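Quantitative HTS, concentration-response format. 2,000 cells/well co-treated with 5-fluorouridine and compound, 16 hr in 5% CO2 at 37 °C; ONE-Glo luminescence read after 30 min.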
Gal4-VP16 FLuc = inhibits Gal4-VP16 luciferase reporter, ROR gamma counter-screen; Drosophila S2 Gal4-VP16 UAS-luciferase, luminescence, 20 h; Potency, µM (series often up to 53.6 µM), inactives show top-dose activity, negative = inhibition, most hits filed as inhibitors; 310,000 compounds, 3.5% hits;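 also: Gal4-VP16 expression switched on by copper sulfate through the metallothionein promoter; nearly all actives have a fitted effect of over 50% in size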
TDP1 cell CPT = growth inhibition of DT40 Tdp1-/-;hTDP1 cells with camptothecin (screen for TDP1 inhibitors) | Potency, µM (doses to about 46.2 µM), inactives show at the top dose activity change, negative = growth inhibition, hits mostly inhibitors | 420,000 compounds, 12% hits | chicken DT40 Tdp1-/-;hTDP1 cells + 20 nM CPT, ATP luminescence, 48 h; also: nearly all actives have a fitted effect of over 55% in size
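Chicken DT40 Tdp1-/- cells stably complemented with human TDP1 were seeded at 400 cells/well in medium containing 20 nM camptothecin, exposed to pin-transferred compounds, and grown at 37 °C for at least 48 hr. Viability was read as ATP luminescence.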
DT40 TDP1 no CPT = qHTS for Inhibitors of human tyrosyl-DNA phosphodiesterase 1 (TDP1): qHTS in cells in absence of CPT; DT40 Tdp1-/- hTDP1 cells, no CPT, ATP luminescence, 48 h; Potency, µM (doses to about 46.2 µM), inactives show at the top dose activity change, negative = growth inhibition, usual class: inhibitors; 420,000 compounds, 15% hits; also: nearly all actives have a fitted effect of over 55% in size
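Chicken DT40 Tdp1-/- cells stably complemented with human TDP1 were seeded at 400 cells/well with DMSO in place of 20 nM camptothecin. After compound pinning, cells grew at least 48 hr at 37 °C; viability read by CellTiter-Glo luminescence.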
12-LOX inh = ALOX12 (human) lipoxygenase inhibition | AID 1671190 | 580,000 compounds, 1.1% hits | Potency, µM (top dose mostly 108 µM), without a hit: at the highest dose activity change, negative = inhibition, usual class: inhibitors | P18054 | purified 12hLO, xylenol orange hydroperoxide absorbance
Target sequence (P18054 whole entry, looked up): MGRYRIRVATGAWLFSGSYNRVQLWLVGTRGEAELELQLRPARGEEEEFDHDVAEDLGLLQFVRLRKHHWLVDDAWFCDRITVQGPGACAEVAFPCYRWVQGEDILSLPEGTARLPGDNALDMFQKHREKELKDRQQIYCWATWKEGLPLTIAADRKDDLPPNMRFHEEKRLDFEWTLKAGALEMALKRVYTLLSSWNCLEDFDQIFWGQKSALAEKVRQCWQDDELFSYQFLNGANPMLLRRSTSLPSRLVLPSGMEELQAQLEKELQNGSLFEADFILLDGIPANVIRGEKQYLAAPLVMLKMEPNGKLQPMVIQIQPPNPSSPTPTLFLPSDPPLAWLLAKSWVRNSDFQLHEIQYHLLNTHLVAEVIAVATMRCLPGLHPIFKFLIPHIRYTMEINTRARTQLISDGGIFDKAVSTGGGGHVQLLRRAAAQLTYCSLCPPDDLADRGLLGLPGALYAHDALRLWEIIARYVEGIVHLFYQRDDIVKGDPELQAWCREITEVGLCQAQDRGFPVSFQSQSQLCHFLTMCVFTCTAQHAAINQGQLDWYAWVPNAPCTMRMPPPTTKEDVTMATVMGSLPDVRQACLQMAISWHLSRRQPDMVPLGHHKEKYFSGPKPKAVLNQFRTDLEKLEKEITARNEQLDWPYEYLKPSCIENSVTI
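Purified human 12hLO at 150 nM in 25 mM Hepes, 0.01% Triton X-100, pH 7.0, preincubated 15 min at room temperature with compound. Reaction started with 40 uM arachidonic acid, 30 min at room temperature. Hydroperoxide measured by Fe-xylenol orange, 573/405 nm absorbance ratio.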
RORg inh = blocks mouse ROR gamma transcriptional activity | 310,000 compounds, 5.4% hits | Potency, µM (top dose mostly 53.6 µM), inactives show at the top dose activity change, negative = inhibition, hits mostly inhibitors | P51450 | Drosophila S2 Gal4-RORgamma UAS-luciferase reporter, 20 h; also: nearly all actives have a fitted effect of over 60% in size
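Stably transfected Drosophila Schneider cells are the test system, with ROR gamma fused to Gal4 and luciferase under UAS control; luminescence is read after 20 hr of 700 uM copper sulfate induction at ambient temperature.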
An asterisk follows results filed as active; u = inconclusive; x = no result given; [ ] = dose if it differs, or a comment. Calls follow the shape of the dose curve; as a rule, active = well fitted curve in the direction sought with a large enough effect; inconclusive = small, poorly fitted or top-dose-only effect, or another doubt; inactive = no such curve, though single readings can be large; an effect the other way counts as inactive or inconclusive. % is scaled to controls: 0 for no effect and ±100 for the full control effect; potency is read from the fitted curve at half-maximal effect.

SMILES	ELG1 DNA repair	Gal4-VP16 FLuc	TDP1 cell CPT	DT40 TDP1 no CPT	12-LOX inh	RORg inh
COC(=O)C1=C(c2cccc(C#N)c2)C[C@@H]2CC[C@H]1N2C(=O)N1CCCC1	30%	x	u	18µM*	-28%	x
CC(C)Oc1cccc(C(=O)C2CCCN(Cc3ccon3)C2)c1 (stereo unspecified)	13%	-9%	-1%	u	-18%	16%
CC12CCC(O)CC1CC[C@@H]1[C@@H]2CCC2(C)[C@H](C3=CC(=O)OC3)CCC12O (stereo partly specified)	x	x	x	x	-31%	x
CCN(CC)C(=O)c1ccc(NC(=O)CCCSc2ccccc2)cc1	-14%	5%	-2%	u	-17%	-13%
CCOc1c(Cl)cc(CNc2ccc(S(N)(=O)=O)cc2)cc1OC	u	-5%	u	16µM*	-19%	u
CN1CCCC(C(=O)c2ccc(-c3ccccc3)cc2)C1 (stereo unspecified)	28%	-10%	u	18µM*	0%	-1%
CSCCC(c1nnnn1-c1ccc2c(c1)OCCO2)N1CCC(n2c(=O)[nH]c3ccccc32)CC1 (stereo unspecified)	x	x	7.3µM*	7.3µM*	-29%	x
CN(C(=O)Oc1cccc2ccccc12)C1C=CCC1 (stereo unspecified)	x	x	-30%	-64%	u	x
CN(C)C(=O)Oc1ccc(OCc2nc3ccccc3[nH]2)cc1	u	11µM*	9.2µM*	10µM*	11%	u
C=C[C@H]1CN2CC[C@H]1C[C@@H]2CNC(=O)CCCC(=O)O	x	x	x	x	23%[176 µM]	x
COc1ccc(C(=O)Nc2ccc(S(=O)(=O)N(Cc3ccccc3)c3ccccc3)cc2)cc1	x	x	13µM*	5.2µM*	-25%	x
C=C[C@H]1CN2CC[C@H]1C[C@@H]2CNC(=O)COc1ccccc1	x	x	x	x	75%[176 µM]	x
NS(=O)(=O)c1ccc(-c2ccc(C=C3C(=O)NC(=O)NC3=O)o2)cc1	19%	-4%	-25%	-1%	0%	5%
COC(=O)C1=C(c2cc3ccccc3o2)C[C@@H]2CC[C@H]1N2C(=O)N1CCC(C)CC1	x	x	4.6µM*	2.9µM*	-4%	x
Cc1nn(Cc2ccccc2Cl)c(C)c1C(=O)NC1CCCc2ccccc21 (stereo unspecified)	-28%	9%	-2%	-9%	4%	u
COc1ccc(-n2nnnc2C(C2CC2)N2CCC3(CC2)C(=O)NCN3c2ccccc2)cc1 (stereo unspecified)	x	x	u	u	-17%	x
CCCCC[C@H]1CCCCC[C@@H](O)C[C@@H](O)[C@@H](O)/C=C/C(=O)O1	x	x	10µM*	9.2µM*	-26%	x
O=C1/C(=C\c2ccc(F)cc2)N2CCC1CC2	x	x	x	x	-26%	x
Cc1cnc(CCN)n1C1CC1	x	x	x	x	99%	x
O=c1c2ccccc2nc(/C=C/c2cccnc2)n1Cc1ccccc1	u	-13%	u	23µM*	u	-31%
C=CCNC(=O)c1c(N)n(Cc2ccccc2)c2nc3ccccc3nc12	x	x	x	x	-36%	x
CCOCCCNC(=O)N1[C@H]2CC[C@@H]1c1cnc(-c3ccccc3)nc1C2	x	x	x	x	36%	x
OCC1CN(C2CCC2)CC12CCN(Cc1ccncc1)CC2 (stereo unspecified)	x	x	x	x	111%	x
c1ccc(CCNCC2CCCO2)cc1 (stereo unspecified)	x	x	x	x	-18%	x
Cc1ccccc1CN1C(=O)CN=C(c2ccccc2)c2cc(Cl)ccc21	x	x	u	18µM*	-15%	x
SMILES	ELG1 DNA repair	Gal4-VP16 FLuc	TDP1 cell CPT	DT40 TDP1 no CPT	12-LOX inh	RORg inh
C[N+](C)(C)CC1CCCCC1=O (stereo unspecified)	x	x	x	x	13µM*	x
Cc1cc(C)cc(N2C(=O)NC(=O)/C(=C\C=C\c3ccco3)C2=O)c1	u	10µM*	5.2µM*	5.8µM*	u	3.2µM*
Cc1cccc(NC(=O)CN2CCN(C(=O)COc3cccc(Br)c3)CC2)c1C	2%	x	-28%	u	297%	x
CCC(C)n1c(O)c(/C=N/Nc2ccccc2)c(=O)[nH]c1=S (stereo unspecified)	10%	6.3µM*	-2%	10%	u	14µM*
O=C(NC[C@H]1C[C@@H]2CCN1C[C@@H]2CN1CCCCC1)Nc1ccccc1	x	x	x	x	36%[176 µM]	x
Cn1cccc1C(=O)C(=O)N1C[C@H](c2cc(F)cc(F)c2)[C@@H]2[C@H]1C1CCN2CC1	x	x	x	x	3%	x
O=C(NC1CCCCC1)[C@H]1CN2CC[C@H]1C[C@@H]2Cn1cc(-c2ccccc2)nn1	x	x	x	x	24%[176 µM]	x
COC(=O)C1=C(c2cc3ccccc3s2)C[C@@H]2CC[C@H]1N2C(=O)NC1CC1	x	x	u	15µM*	14%	x
CC(=O)c1ccc2c(c1)OCO2	-5%	-1%	33%	-1%	u	-16%
CN1CCCCC12Cc1ccccc1CN(C(=O)Cc1ccccc1)C2 (stereo unspecified)	x	x	x	x	10%[6.33 µM]	x
CN(CC1CCCCC1)C1CCc2ccccc2C1 (stereo unspecified)	x	x	x	x	5%[176 µM]	x
C[C@]12CC[C@H]3[C@@H](CCC4=CC(=O)CC[C@@]43C)[C@@H]1CC[C@@H]2C(=O)CO	4%	2%	u	10µM*	-4%	u
Brc1ccccc1CNCCc1ccc2c(c1)OCO2	-4%	-7%	u	u	u	-42%
COC1C(O)CC(OC2C(O)CC(OC3C(O)CC(OC4CCC5(C)C(CCC6[C@@H]5CC(O)C5(C)C(C7=CC(=O)OC7)CCC65O)C4)OC3C)OC2C)OC1C (stereo partly specified)	x	x	x	x	6%	x
Cc1ccc(-n2nc3c(N4CCC(C(=O)NCc5ccccc5Cl)CC4)nnc(C)c3c2C)cc1	x	x	15µM*	5.8µM*	u	x
CC[C@]1(C(=O)OC)[C@H]2C(=O)N(Cc3ccccc3)C(=O)[C@H]2[C@H]2CN=C(SCc3ccc(C(=O)OC)cc3)N21	u	x	21µM*	u	-17%	x
COCCNC(=O)[C@H]1CN2CC[C@H]1C[C@@H]2Cn1cc(CO)nn1	x	x	x	x	12%[176 µM]	x
CCOC(=O)[C@]12Cc3c(cc(OC)c(OC)c3OC)[C@H]1N(CCC(=O)OC)C(=O)c1ccccc12	x	x	18µM*	16µM*	96%	x
CC(C)CC(NC(=O)CCCNC(=O)CCC(=O)OC1O[C@H]2OC3(C)CC[C@H]4[C@H](C)CCC(C1C)C24OO3)C(=O)O (stereo partly specified)	u	1%	0.21µM*	0.18µM*	-3%	3%
